For 18 compounds, Potency results are on record in PubChem BioAssay (Tox21).

A short description of test [1]: qHTS assay to identify small molecule agonists of the RXR signaling pathway - cell viability counter screen (AID 1159529). Also: nearly all actives have a fitted effect of over 50% in size. Also: potency is read from the fitted curve at half-maximal effect. The following applies: RXR-alpha-bla HEK293T viability, CellTiter-Glo, 16 h; series mostly up to 76.8 µM. The essentials: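 Same-well viability check after the LiveBLAzer FRET read: CellTiter-Glo added, luminescence measured after 30 min at room temperature. Reporter HEK 293T cells had been treated with compounds for 16 hr following a 5 hr preincubation.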

Test [2] can be described thus: qHTS assay to identify small molecule antagonists of the retinoid acid receptor (RAR) signaling pathway - cell viability counter screen (AID 1159551). Also: nearly all actives have a fitted effect of over 35% in size. Conditions: C3RL4 cells viability, ATP luminescence (CellTiter-Glo), 6 h; series mostly up to 92.4 µM. The method in brief:
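Cytotoxicity counter screen: ATP content quantified by CellTiter-Glo luminescence in C3RL4 cells treated 6 hr at 37 C with compound and retinol (1 uM final). Cells plated at 1,000/well and cultured overnight before dosing.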

The nature of test [3]: qHTS assay to identify small molecule antagonists of the retinoic acid receptor (RAR) signaling pathway (AID 1159552; also: nearly all actives have a fitted effect of over 50% in size; also: potency is read from the fitted curve at half-maximal effect). Conditions: C3RL4 RARE luciferase reporter, retinol-stimulated, 6 h; series mostly up to 92.4 µM. The method in brief:
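Readout: luciferase luminescence, 30 min post-reagent at RT. Setup: C3RL4 RARE reporter cells, compounds plus retinol 1 uM final, 6 hr incubation at 37 C and 5% CO2.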
On the technique in general: qHTS replaces the single test concentration by a dilution series.

The nature of test [4]: qHTS assay to identify small molecule agonists of the retinoic acid receptor (RAR) signaling pathway (AID 1159553). Also: potency is read from the fitted curve at half-maximal effect. The following applies: C3RL4 RARE luciferase reporter, agonist, 6 h; series mostly up to 73.3 µM. The essentials: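 Luminescence was measured 30 min after luciferase reagent addition at room temperature. Before that, C3RL4 reporter cells (1,000 per well, plated overnight) were treated with compound for 6 hr at 37 C and 5% CO2.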

Results filed as inconclusive are left out. The source made the active and inactive calls. Calls follow the shape of the dose curve; as a rule, active = well fitted curve in the direction sought with a large enough effect in the repeat runs; inconclusive = weak or mixed curves; inactive = no such curve, though single readings can be large; an effect the other way counts as inactive or inconclusive.

As to `CC(C)=CC=O`, the Potency result in test [1], in test [2], in test [3] and in test [4] was “inactive” in each case.

With `CC(Cl)C(Cl)Cl` (centres undefined), the Potency result in test [1] and in test [2] was “inactive” each time.

Turning to `O=C(NCCCN1CCOCC1)c1ccc(Cl)cc1`, the Potency result in test [1], in test [2] and in test [3] was “inactive” throughout.

`NC(=O)N(O)[C@@H]1C=C[C@H](Oc2cccc(Oc3ccc(F)cc3)c2)C1`: the Potency result in test [1], in test [2] and in test [3] was “inactive” in each case. In test [4], the Potency was 61.1 µM (active).

With `O=C(O)c1cccc(O)c1`, the Potency entry in test [1], in test [2], in test [3] and in test [4] was “inactive” each time.

Consider `Oc1ccc(Nc2ccccc2)cc1`, for which the Potency in test [1] is 30.9 µM (active). In addition, the Potency entry in test [2], in test [3] and in test [4] was “inactive” throughout.

In the case of `Cc1c(C(=O)NN2CCCCC2)nn(-c2ccc(Cl)cc2Cl)c1-c1ccc(Cl)cc1`, the Potency entry in test [1] and in test [2] was “inactive” each time.

For `CCOC(=O)OCC`, the Potency result in test [1] and in test [2] was “inactive” throughout.

With `O=C(O)c1ccc(CO)o1`, the Potency entry in test [1], in test [2], in test [3] and in test [4] was “inactive” throughout.

For the compound `CCOC(=O)C(C)Oc1ccc(Oc2nc3ccc(Cl)cc3o2)cc1` (centres undefined), the Potency entry in test [1], in test [2] and in test [3] was “inactive” in each case.

Turning to `C=CC(=O)NCOCC(C)C`, the Potency entry in test [1] and in test [2] was “inactive” each time.

`O=C(c1ccc(O)cc1)c1ccc(Cl)cc1`: the Potency result in test [1], in test [2] and in test [3] was “inactive” in each case.

In the case of `CCCCC(=O)O[C@]1(C(=O)CO)[C@@H](C)C[C@H]2[C@@H]3CCC4=CC(=O)C=C[C@]4(C)[C@@]3(F)[C@@H](O)C[C@@]21C`, the Potency entry in test [1] and in test [2] was “inactive” each time. In addition, in test [3], the Potency was 61.1 µM (active).

Take `CCCCCCCCCCCC[N+](C)(C)CC(=O)[O-]`: the Potency in test [1] was 24.5 µM (active). The Potency entry in test [2], in test [3] and in test [4] was “inactive” throughout.

Turning to `Nc1ccc(C(=O)OCCCOC(=O)c2ccc(N)cc2)cc1`, the Potency entry in test [1], in test [2] and in test [3] was “inactive” each time.

In the case of `CO/N=C1\CN(c2nc3c(cc2F)c(=O)c(C(=O)O)cn3C2CC2)CC1CN` (centres undefined), the Potency result in test [1] and in test [2] was “inactive” each time.

In the case of `Cc1nccn1-c1ccc(Sc2cccc(C3(C(N)=O)CCOCC3)c2)cc1`, the Potency result in test [1] and in test [2] was “inactive” each time. Also, in test [3], the Potency was 9.69 µM (active).

As to `C[C@@H]1C[C@H]2[C@@H]3CCC4=CC(=O)C=C[C@]4(C)[C@@]3(F)[C@@H](O)C[C@]2(C)[C@@]1(O)C(=O)CO`, the Potency entry in test [1] and in test [2] was “inactive” in each case.
